Rows were chosen to be rich in hits. Some 22% of all compounds tested hit in one or more screens of this group.
CYP2C9 act – activators of human CYP2C9 | activation factor at 5 µM | recombinant CYP2C9, luciferin-H conversion, luminescence; hits give high values; factor 1 = untreated enzyme, 0 = blocked | 96,000 tested, 1.4% active | P11712;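 active means activation factor of 2 or more for CYP2C9 at a 5 µM dose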;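 further: 0 = sulfaphenazole-blocked wells and 1 = vehicle-only wells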
CYP2C19 inhib – human CYP2C19 inhibition; CYP2C19 Supersomes, luciferin-H EGE luminescence, 30 min; inhibition, % at 5 µM; 96,000 tested, 21% active; AID 778;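 active means CYP2C19 inhibition above a set limit at 5 µM in the primary screen, cut at about 50% in these data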;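 further: plate controls were negative control wells for no effect and 2.5 mM tranylcypromine positive control for full effect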
Target sequence (P33261 whole entry, looked up): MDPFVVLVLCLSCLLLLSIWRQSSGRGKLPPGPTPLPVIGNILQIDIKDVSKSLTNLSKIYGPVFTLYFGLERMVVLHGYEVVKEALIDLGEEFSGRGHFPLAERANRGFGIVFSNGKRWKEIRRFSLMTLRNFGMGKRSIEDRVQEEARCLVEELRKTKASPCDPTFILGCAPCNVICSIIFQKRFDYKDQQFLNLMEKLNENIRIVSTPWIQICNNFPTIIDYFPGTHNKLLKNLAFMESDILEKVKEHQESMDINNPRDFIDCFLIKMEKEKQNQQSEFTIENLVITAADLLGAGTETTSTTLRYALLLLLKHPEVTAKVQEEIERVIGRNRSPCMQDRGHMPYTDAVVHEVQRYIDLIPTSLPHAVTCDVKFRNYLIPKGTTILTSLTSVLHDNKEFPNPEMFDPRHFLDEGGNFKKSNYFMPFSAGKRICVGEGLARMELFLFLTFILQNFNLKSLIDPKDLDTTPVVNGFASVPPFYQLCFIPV
CYP2C19 act – increases human CYP2C19 enzyme activity; recombinant CYP2C19, luciferin-H EGE luminescence; hits give high values; 0 = fully inhibited enzyme, 1 = untreated enzyme; activation factor at 5 µM; 96,000 tested, under 10 active; AID 1025;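 active means activation factor of at least 2 at 5 µM in the primary screen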;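 further: 0 = wells with 2.5 mM tranylcypromine and 1 = vehicle-only wells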
Measles CPE – protection of cells from measles virus; Measles virus-infected cells, CPE protection, absorbance; 140,000 tested, 1.5% active; protection (pct of control), % at 4 µM; AID 841; in the data active means protection mostly above about 24%, no sharp cut-off; inactive means mostly below about 26%
CYP2C9 inh – inhibitors of human CYP2C9; P11712; CYP2C9 Supersomes, luciferin-H conversion, luminescence; inhibition, % at 5 µM; 96,000 tested, 20% active; AID 777;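 active means blocking of liver enzyme CYP2C9 beyond about 50% at 5 µM, limit read from the data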
* = called active by the depositor; / = no result given.

SMILES	CYP2C9 act	CYP2C19 inhib	CYP2C19 act	Measles CPE	CYP2C9 inh
COC(=O)c1cccc(N(C(=O)c2cnccn2)C(C(=O)NCc2ccccc2)c2ccco2)c1 (centres undefined)	0.5	71*	0.3	10	48
CCOC(=O)c1c(C)[nH]c(C(=O)Cn2c(=O)c3c(ncn3CC)n(Cc3ccccc3)c2=O)c1C	/	/	/	4	/
CCCN1Cc2cccc(C(N)=O)c2C1=O	1	-1	1	4	5
O=C(c1cccnc1)N1CCCc2ccccc21	1	22	0.8	7	0
CCOc1ccc(-c2nc(N)ncc2Oc2cccc(OC)c2)c(O)c1	1	1	1	5	-4
Cc1cc(C)nc(N/C(=N\S(=O)(=O)Cc2ccccc2)Nc2ccc(F)c(Cl)c2)n1	/	/	/	20	/
Cc1ccccc1-c1nn2c(-c3ccccc3)nnc2s1	0.4	87*	0.1	7	56*
CC(=O)Nc1cccc(Oc2ncnc3scc(-c4ccc(C(C)C)cc4)c23)c1	/	/	/	60*	/
CON/C=C(\C=Nc1ccc(C(F)(F)F)cc1)c1ncc(C(F)(F)F)cc1Cl	1	-6	1.1	7	0
CS(=O)(=O)N(CC(=O)Nc1cc(Cl)ccc1Cl)c1ccccc1Cl	0.2	96*	0	9	77*
CS(=O)(=O)N(Cc1ccc(Cl)cc1)c1ccc(C(=O)Nc2cccnc2)cc1	0.2	95*	0	13	84*
CCOC(=O)C1C(=O)NC(SC)=C(C#N)C1c1ccccc1F (centres undefined)	0.6	91*	0.1	11	42
O=C(CSc1nc2ccccc2c(=O)n1Cc1ccco1)NCc1ccco1	/	/	/	13	/
COc1ccc(-n2c(SCC(=O)N3CCN(c4ccccc4)CC3)nc3c(c2=O)SCC3)cc1	0.3	57*	0.4	3	70*
COc1cccc(C(=O)Nc2ccc(N3CCN(Cc4ccccc4)CC3)cc2)c1	1	12	0.9	5	5
COc1ccc(N(CC(=O)NCc2ccc3c(c2)OCO3)S(C)(=O)=O)cc1OC	0.9	19	0.8	25	13
Cn1nc(-c2ccc(OCC(=O)NCC3CCCO3)cc2)c2ccccc2c1=O (centres undefined)	0.5	46	0.5	5	54*
CC1=C(C(=O)Nc2cc(-c3cccc(F)c3)[nH]n2)C2(CCCCC2)OC1=O	0.2	52*	0.5	12	83*
CCOC(=O)N1CCN(Cc2nc3c(c(=O)[nH]c(=O)n3C)n2Cc2cc(C)ccc2C)CC1	0.3	28	0.7	2	72*
CSc1nc(Sc2ccccc2Cl)c2ccccc2n1	1	-6	1.1	1	-5
CC(c1ccco1)N(C(=O)CSc1ccc(Br)cc1)c1ccccn1 (centres undefined)	0.1	98*	0	5	90*
COc1ccc(C)cc1NC(=O)COC(=O)c1c(C)noc1C	0.7	31	0.7	7	27
Cc1ccc(OCCCCn2cnc3ccccc32)c(C)c1	0.6	35	0.7	3	38
COc1cccc(C2=NOC(C(=O)N3CCN(Cc4ccccc4)CC3)C2)c1OC (centres undefined)	2.1*	16	0.8	2	-111
C/C(N)=C(/C#N)C(=O)CSc1nnnn1-c1ccc(C)cc1C	0.7	100*	0	5	31
SMILES	CYP2C9 act	CYP2C19 inhib	CYP2C19 act	Measles CPE	CYP2C9 inh
COc1ccccc1C(=O)O/N=C(\N)c1ccc(Cl)cc1	3*	0	1	2	-199
c1ccc2c(COn3nnc4ccccc43)cccc2c1	0.3	96*	0	6	70*
COCCOC(=O)C1=C(C)NC2=C(C(=O)CC(C)(C)C2)C1c1cc2c(cc1Br)OCO2 (centres undefined)	0.2	94*	0.1	/	81*
CCN(CC(=O)Nc1ccc(S(N)(=O)=O)cc1)S(=O)(=O)c1cc(C)ccc1OC	0	-5	1.1	9	97*
CN1CCN(S(=O)(=O)c2ccc(-c3ccccc3)cc2)CC1	0.8	44	0.6	7	25
CCOC(=O)c1ccc(NC(=O)NS(=O)(=O)c2ccc(C)cc2)cc1	0.9	12	0.9	17	12
Cc1ccc(S(=O)(=O)N(Cc2ccc(Cl)cc2)c2ccccc2C(=O)NCc2ccco2)cc1	/	/	/	22	/
O=C(CSc1nnc(-c2ccc(Cl)cc2)n1Cc1ccco1)Nc1ccc2c(c1)OCCO2	0.8	27	0.7	3	24
COC(=O)c1sccc1NC(=O)c1csc(C)c1	0.9	47	0.5	25*	10

Screening results from PubChem BioAssay.
